SMILES strings stand for the structures. Records with an inconclusive call do not appear. Activity calls are given as the source filed them. Unless noted, no rule for the calls is given here.

Experiment [1] can be described thus: qHTS profiling of the MIPE4 collection as inhibitors of Plasmodium falciparum (3D7) proliferation (AID 743344).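 Also: scaled between DMSO vehicle wells and 0.29 µM artemisinin as full inhibition.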 Conditions: P. falciparum 3D7 in erythrocytes, SYBR Green DNA fluorescence, 72 h. A digest of the protocol:
(§1)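 Parasite DNA was quantified by SYBR Green I fluorescence (ex 485, em 535 nm) after overnight lysis in saponin/Triton buffer at room temperature. Cultures at 0.3% parasitemia and 2.5% hematocrit were first exposed to compound for 72 h at 37 C; signals were normalised to artemisinin (0.29 uM) and vehicle wells.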
(In general: qHTS replaces the single test concentration by a dilution series.)

A short description of experiment [2]: qHTS profiling of the MIPE4 collection as inhibitors of Plasmodium falciparum (DD2) proliferation (AID 743345). As to conditions: P. falciparum Dd2 in erythrocytes, SYBR Green DNA, 72 h. A digest of the protocol:
as §1

A short description of experiment [3]: qHTS profiling of the MIPE4 collection as inhibitors of Plasmodium falciparum (DD2) proliferation (Rep 2) (AID 743346). As to conditions: P. falciparum Dd2 in erythrocytes, SYBR Green DNA, 72 h; at 28.5 µM unless noted. The procedure, abridged:
as §1

Experiment [4] in a line: qHTS profiling of the MIPE4 collection as inhibitors of Plasmodium falciparum (HB3) proliferation (AID 743347).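 Also: plate controls were DMSO vehicle wells for no effect and artemisinin wells for full effect.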 Conditions: P. falciparum HB3 in erythrocytes, SYBR Green DNA, 72 h; at 28.5 µM unless noted. A digest of the protocol:
as §1

Experiment [5] is described as follows: High-throughput drug toxicity screening in the BPDCN cell line Gen2.2 (AID 1224824).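 Also: cells exposed to compounds for 48 h before reading.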 Conditions: Gen2.2 BPDCN cells; at 45.8 µM (top of the series) unless noted. The procedure, abridged: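 Gen2.2 cells (500/well) in phenol red-free RPMI with 10% FBS were exposed to compounds for 48 h at 37 °C, 5% CO2. Viability was read by CellTiter-Glo luminescence and normalized to DMSO (100%) and 9.2 uM bortezomib (0%).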

Experiment [6] in a line: High-throughput drug toxicity screening in the BPDCN cell line Cal-1 (AID 1224825). Conditions: Cal-1 BPDCN cell viability, qHTS; at 45.8 µM (top of the series) unless noted. The procedure, abridged:
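Percent activity derived from CellTiter-Glo luminescence, scaling DMSO to 100% and 9.2 uM final bortezomib to 0%. BPDCN Cal-1 cells (500/well, RPMI plus 10% FBS) incubated with compounds 48 hours at 37C before reading.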

Experiment [7] can be described thus: qHTS assay for measurement of the activity of small molecule inhibitors on Zika virus induced Caspase-3 activity in human iPSC derived neural progenitor cells (hNPCs) (AID 1224857; active = well fitted curve in the direction sought with a large enough effect; an effect the other way counts as inactive or inconclusive; also: % of control where 0% means no effect; nearly all actives have a fitted effect of over 65% in size). The procedure, abridged: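 After overnight (16–20 h) culture at 350 cells/well, hNPCs get compound, then ZIKV 2 FFU/cell one hour later. Six hours on, Caspase-Glo 3/7 is added and luminescence measured.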

Experiment [8] can be described thus: qHTS assay for measurement of the activity of small molecule inhibitors on Zika virus induced Caspase-3 activity in human astrocytoma cells (AID 1224859; active = well fitted curve in the direction sought with a large enough effect; an effect the other way counts as inactive or inconclusive;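 also: plate controls were ZIKV-infected untreated cells for no effect and uninfected cells for full effect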). The procedure, abridged:
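Inhibition of Zika-induced caspase-3/7 activity: SNB-19 cells, 1 h compound pretreatment, ZIKV 2 FFU/cell for 6 h at 37 C, Caspase-Glo luminescence read-out.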

Experiment [9] can be described thus: qHTS profiling for inhibitors of Plasmodium falciparum (3D7) proliferation (AID 743322).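 Also: infected erythrocytes exposed to compound for 72 h before lysis; 100% = DMSO vehicle wells and 0% = 0.29 µM artemisinin.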 As to conditions: P. falciparum 3D7 proliferation; at 28.7 µM (top of the series). The procedure, abridged: as §1
Experiment [10] in a line: qHTS profiling for inhibitors of Plasmodium falciparum (HB3) proliferation (AID 743324; active = well fitted curve in the direction sought with a large enough effect; an effect the other way counts as inactive or inconclusive;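 also: 100% = DMSO vehicle wells and 0% = artemisinin-treated control wells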). Conditions: Plasmodium falciparum HB3 blood-stage proliferation; at 28.7 µM (top of the series). The procedure, abridged:
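SYBR Green fluorescence (485 ex/535 em) of lysed cultures, incubated overnight at room temperature in the dark, quantifies parasite DNA. Infected erythrocytes at 0.3% parasitemia and 2.5% hematocrit were exposed 72 h; values normalized to DMSO and 0.29 uM artemisinin controls.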

[11] abbreviates: at 28.5 µM unless noted.

Molecule `CC(C)Nc1cc(C(F)(F)F)cc2nc(NC(=O)c3cccnc3)nn12` displayed a parasite growth, % of DMSO control in experiment [1] (setting [11]) of 78.6%. For the same molecule, the parasite growth remaining, % of DMSO control (lower = more inhibition) in experiment [2] (setting [11]) was 97.3%. In experiment [3], this molecule came in with a parasite growth, % of control (lower = inhibition) of 92.3%. In experiment [4], this molecule displayed a growth, % of control of 93.5%. Moreover, in experiment [5], the cell viability, % of control (lower = more cytotoxic) came out at 80.4%. The viability (% of control) in experiment [6] worked out at 120%. Besides, the Potency entry in [7] and in experiment [8] was “inactive” throughout.
Consider `Cn1cc(-c2ccncc2)c(-c2ccc(OCc3ccc4ccccc4n3)cc2)n1`, for which the parasite growth, % of DMSO control in experiment [1] (setting [11]) amounted to 83.3%. In [2] (setting [11]), the parasite growth remaining, % of DMSO control (lower = more inhibition) worked out at 98.3%. Moreover, in experiment [3], the parasite growth, % of control (lower = inhibition) stood at 82.2%. In addition, the growth, % of control in experiment [4] turned out to be 65.2%. The cell viability, % of control (lower = more cytotoxic) in experiment [5] worked out at 56.4%. Also, in experiment [6], the viability (% of control) was determined as 38.2%. Also, the Potency entry in experiment [7] and in [8] was “inactive” in each case.
With `CC(C)(C)c1cc(NC(=O)Nc2ccc(-c3cn4c(n3)sc3cc(OCCN5CCOCC5)ccc34)cc2)no1`, the remaining parasite growth % (stronger effect = lower value) in experiment [9] was -1.57%. The remaining proliferation (% of control), lower = more inhibition in experiment [10] was -0.226%. This molecule also showed a parasite growth, % of DMSO control in experiment [1] (setting [11]) of 4.46%. For the same molecule, the parasite growth remaining, % of DMSO control (lower = more inhibition) in [2] (setting [11]) was found to be 7.47%. Moreover, in experiment [3], the parasite growth, % of control (lower = inhibition) was 15.2%. Besides, the cell viability, % of control (lower = more cytotoxic) in experiment [5] stood at 252%. Further, the viability (% of control) in experiment [6] worked out at 75.9%. In addition, the Potency entry in [7] and in experiment [8] was “inactive” throughout.
In turn, `CNC(=O)c1c(F)cccc1Nc1nc(Nc2cc3c(cc2OC)CCN3C(=O)CN(C)C)nc2[nH]ccc12` yielded a parasite growth, % of DMSO control in [1] (setting [11]) of 3.51%. In [2] (setting [11]), the parasite growth remaining, % of DMSO control (lower = more inhibition) was 6.69%. In addition, the cell viability, % of control (lower = more cytotoxic) in experiment [5] amounted to 5.55%. Besides, the viability (% of control) in experiment [6] is 2.8%. The Potency result in [7] and in experiment [8] was “inactive” in each case.
In experiment [1] (setting [11]), `CNC(=O)c1ccc(N2C(=S)N(c3cnc(C#N)c(C(F)(F)F)c3)C(=O)C23CCC3)cc1F` showed a parasite growth, % of DMSO control of 41%. Further, the parasite growth remaining, % of DMSO control (lower = more inhibition) in [2] (setting [11]) was determined as 79.8%. Further, the parasite growth, % of control (lower = inhibition) in experiment [3] turned out to be 39%. This molecule showed a growth, % of control in experiment [4] of 41.2%. Further, in experiment [5], the cell viability, % of control (lower = more cytotoxic) is 7.43%. Further, the viability (% of control) in [6] was determined as 3.32%. Besides, the Potency entry in experiment [7] and in [8] was “inactive” throughout.
In [1] (setting [11]), `Cc1nc(Nc2n[nH]c3c2CN(C(=O)N[C@H](CN(C)C)c2ccccc2)C3(C)C)c2sccc2n1` came in with a parasite growth, % of DMSO control of 4.72%. For the same molecule, in experiment [2] (setting [11]), the parasite growth remaining, % of DMSO control (lower = more inhibition) is 7.44%. In addition, the parasite growth, % of control (lower = inhibition) in [3] was 9.85%. The growth, % of control in [4] worked out at 6.35%. The cell viability, % of control (lower = more cytotoxic) in experiment [5] was found to be 0.772%. Further, the viability (% of control) in experiment [6] was 1.64%. Also, the Potency entry in [7] and in experiment [8] was “inactive” throughout.
As to `O=C(O)Cn1nnc(-c2cc(N3CCC(Oc4cc(F)ccc4Br)CC3)no2)n1`, the parasite growth, % of DMSO control in experiment [1] (setting [11]) worked out at 86%. Also, the parasite growth remaining, % of DMSO control (lower = more inhibition) in experiment [2] (setting [11]) stood at 127%. The molecule further registered a parasite growth, % of control (lower = inhibition) in [3] of 83.7%. In experiment [4], this molecule yielded a growth, % of control of 95.6%. For the same molecule, the cell viability, % of control (lower = more cytotoxic) in [5] turned out to be 231%. Further, the viability (% of control) in [6] is 114%. Moreover, the Potency entry in experiment [7] and in experiment [8] was “inactive” each time.
In the case of `CCCCN1CCC(CNC(=O)c2c3n(c4ccccc24)CCCO3)CC1`, the parasite growth, % of DMSO control in experiment [1] (setting [11]) amounted to 25.9%. Also, the cell viability, % of control (lower = more cytotoxic) in experiment [5] was found to be 110%. Moreover, the viability (% of control) in [6] came to 9.06%. The Potency result in experiment [7] and in experiment [8] was “inactive” throughout.
For `C[C@H]1C[C@@H]2[C@@H]([C@@H](O)C[C@@]3(C)[C@H]2CC[C@]3(O)C(=O)CO)[C@@]2(C)C=CC(=O)C=C12`, the parasite growth, % of DMSO control in experiment [1] (at 9.64 µM (top of the series)) stood at 78.1%; in experiment [1] (at 28.5 µM), 59.3%. For the same molecule, the parasite growth remaining, % of DMSO control (lower = more inhibition) in experiment [2] (at 9.64 µM (top of the series)) stood at 93.1%; in [2] (at 28.5 µM), 84.7%. In addition, the cell viability, % of control (lower = more cytotoxic) in experiment [5] is 111%. For the same molecule, the viability (% of control) in experiment [6] was determined as 53.2%. In addition, the Potency result in experiment [7] and in experiment [8] was “inactive” throughout.
With `CS(=O)(=O)c1ccc(-c2cnc(N)c(C(=O)Nc3ccccc3)n2)cc1`, in experiment [1] (setting [11]), the parasite growth, % of DMSO control was found to be 7.85%. In addition, the parasite growth remaining, % of DMSO control (lower = more inhibition) in experiment [2] (setting [11]) amounted to 9.88%. Besides, the parasite growth, % of control (lower = inhibition) in [3] was 7.67%. Besides, the growth, % of control in [4] came out at 2.44%. The cell viability, % of control (lower = more cytotoxic) in experiment [5] stood at 99.6%. In addition, the viability (% of control) in [6] was found to be 41.5%. Besides, the Potency entry in experiment [7] and in experiment [8] was “inactive” each time.
`CCC1=C[C@@H]2CN(C1)Cc1c([nH]c3ccccc13)[C@@](C(=O)OC)(c1cc3c(cc1OC)N(C)[C@@H]1[C@@](O)(C(=O)OC)[C@H](OC(C)=O)[C@]4(CC)C=CCN5CC[C@]31[C@@H]54)C2` showed a parasite growth, % of DMSO control in experiment [1] (setting [11]) of 5.09%. The parasite growth remaining, % of DMSO control (lower = more inhibition) in [2] (setting [11]) turned out to be 7.41%. In addition, in [3], the parasite growth, % of control (lower = inhibition) amounted to 20.6%. Besides, the growth, % of control in [4] turned out to be 8.82%. In addition, in [5], the cell viability, % of control (lower = more cytotoxic) was found to be 28.9%. For the same molecule, the viability (% of control) in [6] is 14.5%. Besides, the Potency result in [7] and in experiment [8] was “inactive” in each case.
For the molecule `Cn1c(=O)n(-c2ccc(C(C)(C)C#N)cc2)c2c3cc(-c4cnc5ccccc5c4)ccc3ncc21`, the remaining parasite growth % (stronger effect = lower value) in experiment [9] was 1.17%. Moreover, in experiment [10], the remaining proliferation (% of control), lower = more inhibition was determined as 1.06%. In [1] (setting [11]), the parasite growth, % of DMSO control was determined as 5.06%. The parasite growth remaining, % of DMSO control (lower = more inhibition) in experiment [2] (setting [11]) was found to be 7.73%. In [3], this molecule yielded a parasite growth, % of control (lower = inhibition) of 6.52%. For the same molecule, the cell viability, % of control (lower = more cytotoxic) in [5] amounted to 8.42%. The viability (% of control) in experiment [6] is 11.9%. In addition, the Potency entry in experiment [7] and in experiment [8] was “inactive” throughout.
